Rows were chosen to be rich in hits. Some 12% of all compounds tested hit in one or more screens of this group.
Sfp PPTase inh = inhibitors of Bacillus subtilis Sfp phosphopantetheinyl transferase; Q9F4F7; Biochemical Sfp PPTase activity, qHTS; Potency, µM, inactives show largest response in the series, negative = inhibition, actives largely listed as inhibitors; 310,000 tested, 3.5% active;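 note: the enzyme is Sfp with the accession as filed and its product quenches rhodamine fluorescence; 0% = enzyme reaction without inhibitor and -100% = no enzyme wells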
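After 15 min at room temperature with compound, 15 nM Sfp received 5 uM rhodamine-CoA plus 12.5 uM BHQ-2-ybbR (50 mM Hepes pH 7.6, 10 mM MgCl2). Rate came from the fluorescence difference over 30 min, ex 525/em 598 nm.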
BAZ2B inh = blocks human BAZ2B; Q9UIF8; AlphaScreen BAZ2B-H3K14Ac peptide displacement; Potency, µM (doses to about 114 µM), without a hit: at the top dose activity change, negative = inhibition, hits mostly inhibitors; 360,000 tested, 4.4% active; AID 504333; note: % is set by controls: 0 for no effect and ±100 for the full control effect; nearly all actives have a fitted effect of over 60% in size
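In this displacement format the biotinylated H3(5-23) peptide acetylated at Lys14 serves as ligand at 50 nM, with BAZ2B at 50 nM in PBS pH 7.4 containing 0.01% Tween-20. Donor and acceptor beads are 10 ug/mL final.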
JMJD2A Tudor = JMJD2A Tudor domain (human) inhibition | O75164 | AlphaScreen JMJD2A-Tudor / H3K4me3 peptide binding | Potency, µM (series often up to 114 µM), inactives show top-dose activity change, negative = inhibition, most hits filed as inhibitors | 390,000 tested, 4.4% active | AID 504339; note: % is set by controls: 0 for no effect and ±100 for the full control effect; nearly all actives have a fitted effect of over 50% in size
HP1b binding inh = inhibitors of HP1-beta chromodomain binding to methylated histone tails; P83916; AlphaScreen HP1-beta / biotin-H3K9me3 peptide binding; Potency, µM (titrated, usually from 114 µM), for the others: top-dose activity change, negative = inhibition, hits mostly inhibitors; 390,000 tested, 0.56% active; AID 540317; note: nearly all actives have a fitted effect of over 70% in size
Target sequence (P83916 whole entry, looked up): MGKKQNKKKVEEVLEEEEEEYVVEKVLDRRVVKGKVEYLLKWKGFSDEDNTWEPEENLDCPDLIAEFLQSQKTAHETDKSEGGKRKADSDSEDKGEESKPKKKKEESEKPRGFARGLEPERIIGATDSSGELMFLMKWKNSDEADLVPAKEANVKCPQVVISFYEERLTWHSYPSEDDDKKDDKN
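Compound inhibition of the preformed complex between 50 nM HP1-beta and 50 nM biotinylated H3K9me3 peptide was read by AlphaScreen. Buffer was PBS pH 7.4 with 0.01% Tween-20. Incubations ran 30 min at room temperature, with 10 ug/mL donor/acceptor beads.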
G9a inh = inhibitors of human histone lysine methyltransferase G9a; Q96KQ7; G9a H3K9 monomethylation, AlphaScreen, 2 h; Potency, µM (highest dose often 102 µM), for the others: at the highest dose activity, negative = inhibition, actives largely listed as inhibitors; 350,000 tested, 8.8% active; AID 504332; note: % is set by controls: 0 for no effect and ±100 for the full control effect; nearly all actives have a fitted effect of over 75% in size
Target sequence (Q96KQ7 913-1193 limits assumed): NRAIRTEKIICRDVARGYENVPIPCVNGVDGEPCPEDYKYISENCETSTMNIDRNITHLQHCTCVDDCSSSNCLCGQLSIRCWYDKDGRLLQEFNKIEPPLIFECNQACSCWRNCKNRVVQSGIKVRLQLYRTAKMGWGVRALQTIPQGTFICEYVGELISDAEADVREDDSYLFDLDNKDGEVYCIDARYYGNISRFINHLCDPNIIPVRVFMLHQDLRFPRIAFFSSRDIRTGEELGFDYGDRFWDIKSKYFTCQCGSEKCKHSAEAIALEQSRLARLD
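G9a (20 nM) preincubated 15 min RT with compounds, then 500 nM biotinylated H3K9 peptide and 20 uM SAM added; 2 h RT reaction. Monomethyl-H3K9 product detected by AlphaScreen with anti-H3K9me1 antibody, streptavidin donor and anti-rabbit IgG acceptor beads.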
PLK1 PBD inh = inhibitors of human PLK1 polo-box domain binding; P53350; Plk1 PBD binding of FITC phosphopeptide, fluorescence polarization; Potency, µM, for the others: max response, negative = inhibition, usual class: inhibitors; 360,000 tested, 2.8% active; note: series mostly up to about 57 µM; % is set by controls: 0 for no effect and ±100 for the full control effect; nearly all actives have a fitted effect of over 65% in size
The depositor's hits bear a star; [ ] = another dose, or the depositor's remark. Calls come from the whole dose curve; as a rule, active = well fitted curve in the direction sought with a large enough effect; inconclusive = small, poorly fitted or top-dose-only effect, or another doubt; inactive = no such curve, though single readings can be large; an effect the other way counts as inactive or inconclusive. Potency is the fitted concentration of half-maximal effect.

Results for COC(=O)/C=C1/SC(=NC(=O)c2cccc([N+](=O)[O-])c2)NC1=O ?
Sfp PPTase inh: -21%; BAZ2B inh: inconclusive; JMJD2A Tudor: -10%; HP1b binding inh: 43%; G9a inh: 20µM*; PLK1 PBD inh: inconclusive

How did Cc1cc(C)nc(NNC2=CC(=[N+]3CCCCC3)CC(C)(C)C2)n1 do in these assays?
Sfp PPTase inh: -86%; BAZ2B inh: -12%; JMJD2A Tudor: -39%; HP1b binding inh: inconclusive; G9a inh: inconclusive; PLK1 PBD inh: -7%

What do the screens show for `CC1CC(C)CN(C(=O)COC(=O)Cc2ccc(Br)cc2)C1` (centres undefined)?
Sfp PPTase inh: -17%; BAZ2B inh: 10%; JMJD2A Tudor: -23%; HP1b binding inh: 24%; G9a inh: 11%; PLK1 PBD inh: 30µM*

How did C=CCn1c(SCC#N)nc2sc(CC)cc2c1=O do in these assays?
Sfp PPTase inh: 15%; BAZ2B inh: -2%; JMJD2A Tudor: 1%; HP1b binding inh: 63%; G9a inh: 0%; PLK1 PBD inh: 0%

How did Cc1ccc(C(=O)NC2(C(F)(F)F)N=C3SCCN3C2=O)cc1 (centres undefined) do in these assays?
Sfp PPTase inh: 12%; BAZ2B inh: -2%; JMJD2A Tudor: 0%; HP1b binding inh: 24%; G9a inh: 1%[12.7 µM]; PLK1 PBD inh: 3%

Results for COc1ccc(CCNC(=O)c2nnn(CC(=O)Nc3cccc(F)c3)c2N)cc1OC ?
Sfp PPTase inh: -14%; BAZ2B inh: 50µM*; JMJD2A Tudor: inconclusive; HP1b binding inh: 3%; G9a inh: 45µM*; PLK1 PBD inh: 16%

What do the screens show for `CC1(C)Cc2c(c(=S)nc(-c3ccccc3)n2CCOCCO)CO1`?
Sfp PPTase inh: -6%; BAZ2B inh: -23%; JMJD2A Tudor: -13%; HP1b binding inh: 35%; G9a inh: -43%[59 µM]; PLK1 PBD inh: -27%

What do the screens show for `Brc1cc2c(cc1-c1nc3ccccc3s1)OCO2`?
Sfp PPTase inh: -24%; BAZ2B inh: 26%; JMJD2A Tudor: 6%; HP1b binding inh: -9%; G9a inh: 40µM*; PLK1 PBD inh: inconclusive

What do the screens show for `CC(=O)Nc1cccc(C(=O)/C=C/c2ccc(/C=C/C(=O)c3cccc(NC(C)=O)c3)cc2)c1`?
Sfp PPTase inh: 3%; BAZ2B inh: 1%; G9a inh: 1%[59 µM]

Results for CCn1nc(C(=O)OCC(=O)Nc2nc(-c3ccc(OC)cc3)cs2)c2ccccc2c1=O ?
Sfp PPTase inh: 3%; BAZ2B inh: -37%; JMJD2A Tudor: -35%; HP1b binding inh: -3%; G9a inh: inconclusive; PLK1 PBD inh: 27µM*

Results for COc1ccc(N2CC(C(=O)N[C@@H](C)C(=O)NC3CCCC3)CC2=O)cc1 (some centres undefined) ?
Sfp PPTase inh: 20%; BAZ2B inh: 1%; JMJD2A Tudor: -10%; HP1b binding inh: 17%; PLK1 PBD inh: -11%

What do the screens show for `COc1cnc(-c2ccccn2)nc1Sc1cccc(Cl)c1`?
Sfp PPTase inh: -4%; BAZ2B inh: -3%; JMJD2A Tudor: inconclusive; HP1b binding inh: 15%; G9a inh: 66%[59 µM]; PLK1 PBD inh: -3%

How did CCOC(=O)c1cnc(-n2nc(C)cc2C)nc1Nc1cccc(C(=O)O)c1 do in these assays?
Sfp PPTase inh: 7%; BAZ2B inh: 4%; JMJD2A Tudor: 89µM*; HP1b binding inh: 31%; G9a inh: 10µM*; PLK1 PBD inh: 0%

How did COc1ccc(/C=C(\C#N)C(=O)Nc2cc(S(=O)(=O)N3CCOCC3)ccc2N2CCCC2)cc1 do in these assays?
Sfp PPTase inh: 35µM*; BAZ2B inh: inconclusive; JMJD2A Tudor: inconclusive; HP1b binding inh: inconclusive; G9a inh: 7.9µM*; PLK1 PBD inh: 6.7µM*

Results for COc1ccc(/C=C(/C#N)C(=O)Nc2ccccc2C)cc1C(=O)O ?
Sfp PPTase inh: -14%; BAZ2B inh: -8%; JMJD2A Tudor: -27%; HP1b binding inh: 27%; G9a inh: 21%[59 µM]; PLK1 PBD inh: -3%

How did O=C(/C=C/c1cccc([N+](=O)[O-])c1)c1ccc([N+](=O)[O-])o1 do in these assays?
JMJD2A Tudor: -22%; HP1b binding inh: 42%; PLK1 PBD inh: 5.3µM*

What do the screens show for `CCc1ccc(CN(C)C(=O)c2cc(COc3cncc(Cl)c3)on2)cc1`?
PLK1 PBD inh: -7%

How did COc1ccc(OC)c(CCNC(=O)c2cnn(-c3ccccc3)c2C2CCN(C(=O)OC(C)(C)C)CC2)c1 do in these assays?
BAZ2B inh: -6%[57.1 µM]; JMJD2A Tudor: -36%; HP1b binding inh: 1%; G9a inh: -29%[59 µM]

What do the screens show for `COc1ccc(-c2noc(CSc3nc(-c4ccccc4)cc(=O)[nH]3)n2)cc1`?
Sfp PPTase inh: inconclusive; BAZ2B inh: 26%; JMJD2A Tudor: -18%; HP1b binding inh: 37%; G9a inh: 40µM*; PLK1 PBD inh: -3%

Results for CN(C)Cc1ccccc1-c1cc(NCc2cccs2)ncn1 ?
Sfp PPTase inh: 5%; G9a inh: 16%[0.501 µM]

Results for COc1ccc(Cl)cc1NC(=O)CN(C)C(=O)c1cccc2cccnc12 ?
JMJD2A Tudor: -21%; HP1b binding inh: 23%; PLK1 PBD inh: -8%

What do the screens show for `COc1cc(O)c(C(=O)c2ccccc2)cc1O`?
Sfp PPTase inh: 11µM*

Results for COC(=O)c1ccc(-c2sc3nc(N4CCOCC4)c4c(c3c2N)CC(C)(C)OC4)o1 ?
Sfp PPTase inh: 15%; BAZ2B inh: -2%; JMJD2A Tudor: -8%; HP1b binding inh: 13%; G9a inh: -9%[12.7 µM]; PLK1 PBD inh: 3%

What do the screens show for `O=c1[nH]c2cc3c(cc2cc1C(c1nnnn1Cc1ccccc1)N1CCCCCC1)OCCO3` (centres undefined)?
Sfp PPTase inh: -22%; BAZ2B inh: 9%; JMJD2A Tudor: -5%; HP1b binding inh: 26%; G9a inh: 14µM*; PLK1 PBD inh: 0%

Results for COc1cc(/C=N/Nc2cccc(C)c2)ccc1OC(=O)c1cccs1 ?
Sfp PPTase inh: 5%; BAZ2B inh: -38%; JMJD2A Tudor: inconclusive; HP1b binding inh: 15%; G9a inh: 10µM*; PLK1 PBD inh: -9%

Assay outcomes as filed in PubChem.
